# Records with an inconclusive call do not appear. Where a call stands in place of a potency, no number is given. Activity calls are given as the source filed them. Unless noted, the call rests on the fitted dose curve; in most records, active means well fitted curve in the direction sought with a large enough effect; inconclusive means small, poorly fitted or top-dose-only effect, or another doubt; inactive means no such curve, though single readings can be large; an effect the other way counts as inactive or inconclusive.
# Experiments:
# [1] = target: Alpha-galactosidase A (Homo sapiens) (UniProt P06280); assay: Counterscreen for Glucocerebrosidase Inhibitors: qHTS Assay for Human alpha-Galactosidase at pH 4.5 (AID 992)
# Sequence of Alpha-galactosidase A (Homo sapiens) (P06280 whole entry, looked up): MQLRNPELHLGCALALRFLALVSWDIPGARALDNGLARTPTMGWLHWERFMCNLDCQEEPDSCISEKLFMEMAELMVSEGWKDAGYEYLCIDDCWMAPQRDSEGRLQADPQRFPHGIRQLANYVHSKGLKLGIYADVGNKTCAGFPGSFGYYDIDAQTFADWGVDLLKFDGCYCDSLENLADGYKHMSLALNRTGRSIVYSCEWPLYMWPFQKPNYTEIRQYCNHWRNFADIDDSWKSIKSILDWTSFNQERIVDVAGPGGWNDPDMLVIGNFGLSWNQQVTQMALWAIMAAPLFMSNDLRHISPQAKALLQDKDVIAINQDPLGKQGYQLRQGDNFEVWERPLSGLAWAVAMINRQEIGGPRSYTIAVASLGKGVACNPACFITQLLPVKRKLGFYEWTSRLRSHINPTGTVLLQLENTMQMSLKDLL
# Outline: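 Citrate buffer pH 4.5, Tween-20 0.005%. Enzyme 2 nM, substrate 80 uM, 20 min RT. Stop pH 10. Fluorescence Ex 365/Em 440. AC50 by Hill fit.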
# [2] = target: alpha-glucosidase (Oryza sativa, rice) (UniProt Q653V4); assay: Counterscreen for Glucocerebrosidase Inhibitors: qHTS Assay for Rice alpha-Glucosidase at pH 5.0 (AID 997)
# Outline: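 Endpoint fluorogenic assay at pH 5.0: compounds (0.7 nM to 77 uM) titrated against 4 nM rice enzyme and 400 uM 4-MU-alpha-glucoside for 20 min at room temperature; NaOH/glycine stop, read ex 365/em 440 nm, Hill-fitted AC50.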
# [3] = target: Alpha-galactosidase (Coffea arabica) (UniProt Q42656); assay: Counterscreen for Glucocerebrosidase Inhibitors: qHTS Assay for Coffee Bean alpha-Galactosidase at pH 5.9 (AID 998)
# Sequence of Alpha-galactosidase (Coffea arabica) (Q42656 whole entry, looked up): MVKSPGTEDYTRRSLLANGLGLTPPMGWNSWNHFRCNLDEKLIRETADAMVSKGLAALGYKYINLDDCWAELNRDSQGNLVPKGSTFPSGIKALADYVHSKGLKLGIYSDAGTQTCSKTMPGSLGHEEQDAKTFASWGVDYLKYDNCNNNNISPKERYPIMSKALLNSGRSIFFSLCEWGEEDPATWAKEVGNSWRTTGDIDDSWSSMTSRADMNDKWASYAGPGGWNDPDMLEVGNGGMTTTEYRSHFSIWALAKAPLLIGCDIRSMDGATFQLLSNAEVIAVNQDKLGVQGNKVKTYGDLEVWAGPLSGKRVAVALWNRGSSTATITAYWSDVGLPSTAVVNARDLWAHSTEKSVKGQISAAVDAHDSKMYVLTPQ
# Outline: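 Fluorogenic 4-MU substrate hydrolysis, 80 uM substrate and 2 nM coffee bean alpha-galactosidase, pH 5.9 citrate buffer, 20 min at room temperature, then NaOH/glycine stop. Titration 0.7 nM–77 uM, normalized to no-enzyme and enzyme controls, AC50 via Hill equation.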
# [4] = Validation of Assay for Modulators of Lamin A Splicing (AID 1459; active means well fitted curve in the direction sought with a large enough effect in the signal ratio; the % refers to the signal ratio;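 further: cells exposed to compound for two days before reading; ratio rise marks activators and ratio drop marks inhibitors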)
# Outline: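 S3 HeLa stably expressing lamin A-EGFP splicing minigene and DsRed2, 600 cells/well in Opti-MEM with 2% FBS, treated 48 h at 37C; laser-scanning cytometry gives GFP/RFP total intensity ratio; ancitabine positive control, 0.5% DMSO vehicle.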
# [5] = qHTS Assay for Lipid Storage Modulators (AID 1519; calls by dose curve); details: Drosophila S3 cells, BODIPY lipid droplet/cell ratio, laser cytometry, cells loaded with oleic acid; for activity change, negative = inhibition: at 57.5 µM (top of the series)
# Outline: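 Cells seeded at 5,000 per well were treated with compounds over a concentration series and loaded with oleic acid (400 uM, as added). Lipid droplet fluorescence (488 nm excitation, 500-530 nm channel) was read by laser-scanning cytometry and normalized to 20 uM Triacsin C.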
# [6] = target: DNA repair nuclease/redox regulator APEX1 (Homo sapiens) (UniProt P27695); assay: qHTS Validation Assay for Inhibitors of the Human Apurinic/apyrimidinic Endonuclease 1 (APE1) (AID 1705; further: potency means the concentration at half of the fitted maximal effect;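 on activity change, negative = inhibition: TAMRA fluorescence gain over two minutes as APE1 cuts a quenched THF abasic duplex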)
# Sequence of DNA repair nuclease/redox regulator APEX1 (Homo sapiens) (P27695 whole entry, looked up): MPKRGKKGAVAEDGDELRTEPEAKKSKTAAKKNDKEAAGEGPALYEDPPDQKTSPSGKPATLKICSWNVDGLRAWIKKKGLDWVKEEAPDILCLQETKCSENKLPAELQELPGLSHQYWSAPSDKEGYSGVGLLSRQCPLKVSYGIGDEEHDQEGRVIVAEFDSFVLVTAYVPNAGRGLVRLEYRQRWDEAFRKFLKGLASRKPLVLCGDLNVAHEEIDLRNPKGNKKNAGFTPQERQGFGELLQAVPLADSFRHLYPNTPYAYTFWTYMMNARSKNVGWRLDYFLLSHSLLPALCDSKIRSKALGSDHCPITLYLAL
# Outline: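 Fluorogenic double-stranded THF abasic-site substrate (5'-TAMRA/3'-BHQ-2), 50 nM final. Enzyme preincubated with compound 15 min at room temperature, then substrate added. Kinetic fluorescence (ex 525/em 598 nm) read three times at 60 s intervals; activity taken as third-minus-first read difference.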
# [7] = Counterscreen for APE1 Inhibitors: Fluorescent Dye Displacement Validation Assay (AID 1707); further: potency means the concentration at half of the fitted maximal effect
# Outline: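 Signal: ThO fluorescence (ex 480 nm/em 540 nm) on binding 50 nM dsDNA; displacement by test compound reduces it. Conditions: 250 nM dye, 50 mM Tris-HCl pH7.5, 2 mM MgCl2, 50mM NaCl, 0.01% Tween-20.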
# [8] = qHTS for differential inhibitors of proliferation of Plasmodium falciparum line 3D7 (AID 1876); further: potency means the concentration at half of the fitted maximal effect
# [9] = target: Endonuclease 4 (Escherichia coli (strain K12)) (UniProt P0A6C1); assay: Counterscreen for APE1 Inhibitors: qHTS Validation Assay for Inhibitors of Endonuclease IV (AID 1708); further: potency means the concentration at half of the fitted maximal effect
# Outline: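 The reaction buffer contained 50 mM Tris-HCl pH 7.5, 50 mM NaCl, 2 mM MgCl2, 1 mM DTT and 0.01% Tween-20. Incision of a 50 nM fluorophore/quencher THF substrate by 2 nM enzyme was measured kinetically.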
# [10] = qHTS for differential inhibitors of proliferation of Plasmodium falciparum line 7G8 (AID 1815);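 further: parasite growth measured after three days of incubation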; further: potency means the concentration at half of the fitted maximal effect
# [11] = qHTS for differential inhibitors of proliferation of Plasmodium falciparum line GB4 (AID 1816); details: Potency: Plasmodium falciparum GB4 proliferation inhibition;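 further: parasite growth measured after 72 h incubation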; further: potency means the concentration at half of the fitted maximal effect
# [12] = measured here: cell count channel max response
# [13] = measured here: lipid channel max response
SMILES,outcome [1],outcome [2],outcome [3],outcome [4],"activity change, negative = inhibition [5]","max response [5, 12] [%]","max response [5, 13] [%]",Potency [6],Potency [7],Potency [8],Potency [9],Potency [10],Potency [11]
C[N+](C)(C)CC#CCOC(=O)Nc1cccc(Cl)c1,inactive,inactive,inactive,inactive,-0.494% (inactive),-7.08,-8.94,inactive,inactive,12.6 µM (active),,,
COc1ccc2[nH]c3c(c2c1)CCNC3,inactive,inactive,inactive,inactive,-0.655% (inactive),-42.9,-46.2,inactive,inactive,inactive,inactive,inactive,
CN1CCc2cccc(Cl)c2CC1,inactive,inactive,inactive,inactive,0.882% (inactive),-8.27,-8.1,inactive,inactive,inactive,inactive,inactive,
Cc1o[nH]c(=O)c1CC(N)C(=O)O (stereo unspecified),,,,inactive,0.836% (inactive),-21.1,-19,inactive,inactive,inactive,inactive,inactive,inactive
CC1OC1P(=O)(O)O (stereo unspecified),,,,inactive,3.73% (inactive),11.8,19.6,inactive,inactive,inactive,inactive,inactive,inactive
CN(N=O)c1ccc(O)c(O)c1,inactive,inactive,inactive,inactive,-1.9% (inactive),-25.4,-24.9,0.501 µM (active),14.1 µM (active),inactive,8.91 µM (active),inactive,
NNC(=O)c1ccc(O)cc1,inactive,inactive,inactive,inactive,0.0246% (inactive),-17.6,-15.4,inactive,inactive,inactive,,inactive,inactive
Nc1ccc(CCN2CCN(c3cccc(C(F)(F)F)c3)CC2)cc1,inactive,inactive,inactive,inactive,2.29% (inactive),-6.99,-6.09,inactive,inactive,inactive,,7.94 µM (active),
CCCN(CCC)CCc1ccc(O)c(O)c1,inactive,inactive,inactive,inactive,-0.321% (inactive),-7.51,-5.97,inactive,inactive,,inactive,12.6 µM (active),10 µM (active)
